A selection: hits, their analogues and other compounds. The true share with any hit is near 2.4%.
TLR4 MyD88 comp: blocks binding of human TLR4 to MyD88; O00206+Q99836; HeLa CL3-4 TLR4/MyD88 BLA complementation, FRET ratio; inhibition, % at 8.4 µM; 200,000 tested, 0.18% active; AID 861; in the data active = inhibition above about 25%;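 also: 0% = vehicle and 100% = reference inhibitor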
Target sequence (O00206 whole entry, looked up): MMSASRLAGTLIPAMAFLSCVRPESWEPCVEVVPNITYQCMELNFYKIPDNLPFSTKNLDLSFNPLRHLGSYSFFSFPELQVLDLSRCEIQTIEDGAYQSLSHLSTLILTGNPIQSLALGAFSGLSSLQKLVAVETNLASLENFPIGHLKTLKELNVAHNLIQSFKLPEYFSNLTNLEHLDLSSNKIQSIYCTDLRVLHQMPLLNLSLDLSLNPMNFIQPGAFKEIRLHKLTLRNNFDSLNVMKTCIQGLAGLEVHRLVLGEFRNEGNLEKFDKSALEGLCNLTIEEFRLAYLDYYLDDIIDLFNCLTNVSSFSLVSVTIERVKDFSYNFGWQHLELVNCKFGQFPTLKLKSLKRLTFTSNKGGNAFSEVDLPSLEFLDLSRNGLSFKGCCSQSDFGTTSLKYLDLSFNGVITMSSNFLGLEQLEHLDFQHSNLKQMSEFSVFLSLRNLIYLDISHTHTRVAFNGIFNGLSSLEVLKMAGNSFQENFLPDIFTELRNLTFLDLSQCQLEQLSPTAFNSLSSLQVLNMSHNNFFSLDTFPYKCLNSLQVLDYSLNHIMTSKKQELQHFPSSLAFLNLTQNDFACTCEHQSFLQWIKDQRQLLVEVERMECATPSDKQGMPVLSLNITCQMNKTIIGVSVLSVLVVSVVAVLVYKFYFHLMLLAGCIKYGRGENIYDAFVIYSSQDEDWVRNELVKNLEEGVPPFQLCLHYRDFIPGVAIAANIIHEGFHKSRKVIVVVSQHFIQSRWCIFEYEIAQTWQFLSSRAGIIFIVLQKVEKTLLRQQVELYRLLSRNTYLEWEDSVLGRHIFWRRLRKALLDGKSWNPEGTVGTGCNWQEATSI
Target sequence (Q99836 whole entry, looked up): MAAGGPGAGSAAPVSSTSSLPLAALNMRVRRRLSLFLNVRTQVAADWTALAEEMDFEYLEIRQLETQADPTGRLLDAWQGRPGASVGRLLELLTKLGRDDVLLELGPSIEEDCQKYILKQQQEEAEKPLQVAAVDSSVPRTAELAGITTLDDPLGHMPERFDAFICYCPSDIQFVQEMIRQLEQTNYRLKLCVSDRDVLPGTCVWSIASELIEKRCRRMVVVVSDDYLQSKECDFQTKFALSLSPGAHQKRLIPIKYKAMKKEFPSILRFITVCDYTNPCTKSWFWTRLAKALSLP
TMEM16A act: activates or potentiates the mouse TMEM16A chloride channel; AID 623877; Q8BHY3; HEK293 TMEM16A/YFP-H148Q/I152L, iodide quench fluorescence; hits give low values; B-score at 10 µM; 340,000 tested, 0.3% active;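 active = fluorescence-ratio B-score plate-corrected deviation score at least 3 library SD below zero, with starting fluorescence score within 5 deviations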;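 also: channel opened by trigger with iodide after compound preincubation; score built on the fluorescence ratio of max minus min over baseline; more negative score means more quench and so TMEM16A activation or potentiation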
TLR9-MyD88 inh: blocks human TLR9 binding to MyD88; Q9NR96+Q99836; CHO BLA complementation TLR9-MyD88, CCF4 FRET ratio; inhibition, % at 4.98 µM; 340,000 tested, 0.21% active;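 active = inhibition above the mean over all tested compounds plus 3 SD, cut at about 21% in these data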;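 also: 0% = DMSO only wells and 100% = clavulanate BLA inhibitor control wells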
HTR2A ag: agonists of mouse serotonin 5-HT2A receptor (HTR2A). activation, % at 7.6 µM. CHO-K1 mHTR2A beta-arrestin complementation, luminescence; percent of 30 µM serotonin response. P35363. 360,000 tested, 0.66% active;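 active = activation above a run cutoff, the mean activation of all tested compounds plus 3 SD, cut at about 14% in these data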;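 also: 0% = plate median of compound wells and 100% = 30 µM serotonin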
NOD2-RIPK2 inh: blocks binding of human NOD2 to RIPK2; O43353; CHO BLA complementation NOD2-RIPK2, CCF4 ratio; inhibition, % at 4.98 µM; 360,000 tested, 0.38% active; AID 624267; in the data active = inhibition above about 21%;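 also: 0% = vehicle only and 100% = reference blocker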
TMEM16A inh: mouse TMEM16A channel inhibition, primary screen | HEK293 TMEM16A/YFP iodide influx fluorescence, ionomycin | AID 588511 | 310,000 tested, 1.2% active | Q8BHY3 | normalized B-score (activity score, 25-100; higher = stronger inhibition) at 10 µM;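 active = ratio plate-corrected score three or more library SD toward inhibition, starting fluorescence score within five deviations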;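 also: score derived from kinetic fluorescence span divided by baseline fluorescence per well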
Numbers without * were called inactive; i = inactive; · = no result given.

SMILES	TLR4 MyD88 comp	TMEM16A act	TLR9-MyD88 inh	HTR2A ag	NOD2-RIPK2 inh	TMEM16A inh
O=C(CCS(=O)(=O)c1ccccc1)Nc1nc(-c2cccs2)cs1	13.4	-7.85*	-2.6	-5.7	8.8	i
NNC(=O)c1sccc1OCc1ccc(Cl)cc1Cl	-7.0	i	-6.8	-0.6	-10.1	25*
O=C(O)c1cnc(-c2ccccc2)nc1Sc1ccc(Cl)cc1Cl	10.3	i	-6.2	3.3	2.6	100*
COc1ccc(CN2CCN(Cc3ccc(Br)cc3)CC2)c(OC)c1OC	·	i	4.9	-11.3	-4.3	25*
CN(C)CCNC(=O)c1c(NC(=O)c2ccccc2)sc2c1CCCC2	·	i	-0.7	-4.9	-6.4	i
CCN(Cc1ccccc1)S(=O)(=O)c1ccc(S(=O)(=O)N(Cc2cccc(OC)c2)CC2CCCO2)cc1 (configuration not stated)	8.2	i	0.6	-2.1	4.3	25*
CCc1ccc(-c2cc(C)no2)cc1S(=O)(=O)N1CCC(C)CC1	·	i	-2.4	-4.8	12.0	25*
CCn1c(CSCc2ccc(C)cc2)nnc1SCC(=O)N1CCN(c2ccccc2)CC1	-6.6	i	3.4	-1.9	6.0	25*
Nc1nnc(-c2ccc(Cl)cc2Cl)s1	2.2	i	3.7	-2.5	-3.3	i
COC(=O)c1ccc(C(=O)N(C)C2CCCN(Cc3ccccc3F)C2)cc1 (configuration not stated)	·	i	-13.8	-0.5	-10.7	i
CC(CN1CCC(O)CC1)c1ccccc1 (configuration not stated)	·	i	9.0	-2.1	7.3	i
CC1=NN(c2ccccc2)C(=O)C1=Cc1ccccc1	·	·	-2.6	7.1	2.4	·
COc1cc(/C=C2/SC(=S)N(c3c(C)n(C)n(-c4ccccc4)c3=O)C2=O)ccc1O	-5.1	-8.09*	-7.4	-4.0	0.6	i
CCC1=C(OC(=O)N(CC)CC)N2C(=O)OC(=NCCOC)[C@]2(Cc2ccccc2)[C@H]2C1=CC[C@H]1C(=O)N(CC(=O)OC)C(=O)[C@H]12	·	i	-4.3	-2.4	10.9	25*
Cc1c(NS(=O)(=O)c2cccs2)cccc1-c1nc2cccnc2s1	·	i	-3.3	-1.2	-0.6	i
N#CC1=C(N)NC(SCC(=O)Nc2ccc(Br)cc2)=C(C#N)C12CCCCC2	16.2	i	5.4	-3.6	3.2	100*
CC(=O)c1ccc(S(=O)(=O)N(C)CCCC(=O)NCc2ccc3c(c2)OCO3)cc1	·	-5.81*	-2.3	-6.1	-4.0	·
Cc1[nH]c(=O)[nH]c(=O)c1S(=O)(=O)N1CCCC(C(=O)N2CCN(c3ccccc3Cl)CC2)C1 (configuration not stated)	13.7	i	-4.7	-2.1	-7.8	i
Cc1ccc2nc(C3CCCCC3)c(Cc3cccc(Cl)c3)n2c1	·	·	·	-9.3	5.7	·
O=C(Nc1ccc(Cl)c(C(F)(F)F)c1)NC1CC2CCCC(C1)N2Cc1ccccc1 (configuration not stated)	-8.2	·	·	·	·	100*
Cc1ccccc1C(=O)NNC(=S)NC(=O)c1ccc(Cl)cc1Cl	-8.5	i	-0.5	-0.4	-3.9	100*
Clc1cc2nc(-c3cccnc3Cl)[nH]c2cc1Cl	·	i	2.8	2.2	1.1	i
Cc1cc(Cl)ccc1OC(C)C(=O)Nc1ccc(C(=O)Nc2ccccc2C(=O)O)cc1 (configuration not stated)	·	i	-12.8	12.5	-2.1	100*
Cc1cccc(C)c1-n1nnnc1C1(C)CCC(=O)N1C1CCN(Cc2ccccc2)CC1 (configuration not stated)	·	·	·	6.4	-13.4	·
Cc1nn(-c2ccccc2)c(Cl)c1/C=C1\SC(=S)NC1=O	10.1	i	-2.7	0.3	-10.6	100*
SMILES	TLR4 MyD88 comp	TMEM16A act	TLR9-MyD88 inh	HTR2A ag	NOD2-RIPK2 inh	TMEM16A inh
O=C(C1CC1)N1CCN(c2nc3ccccc3s2)CC1	3.1	i	7.7	-0.4	-4.7	i
COc1cc2c(cc1OC)C(=Cc1ccc(N(C)C)cc1)C=C2	·	i	-3.6	-5.7	-6.5	·
CCCc1ccc(Oc2coc3cc(OCC(=O)Nc4ccccc4C)ccc3c2=O)cc1	3.6	-5.17*	-4.3	1.4	1.4	i
COc1cc(C(=O)N[C@H](C(=O)NC(C)C23CC4CC(CC(C4)C2)C3)C(C)C)cc(OC)c1OC (some centres not stated)	-17.9	i	-2.5	0.1	-7.0	100*
C=CCn1c(Cc2c(C)[nH]c3ccccc23)nnc1SCC(=O)NCc1ccc(F)cc1	-6.2	i	-13.1	-0.7	-2.6	100*
CC(C)(C)c1ccc(C(=O)c2c[nH]c(C(=O)NCc3cccs3)c2)cc1	-13.0	-8.1*	-16.8	3.3	12.4	i
Cc1ccnc(NC(=O)COC(=O)C23CC4CC(CC(C4)C2)C3)n1	·	i	-5.6	-0.2	-0.7	i
Cc1ccc(S(=O)(=O)N2[C@@H](c3cccc(Cl)c3)C(C(=O)O)=CC[C@H]2c2cccc(C)c2)cc1	·	i	-3.6	5.6	-9.4	25*
COc1ccc(NC(=O)COC(=O)C(CC(C)C)N2C(=O)C3CC=CCC3C2=O)cc1Cl (configuration not stated)	7.9	i	2.1	2.5	-1.0	i
O=C(O)CCc1nc2ccccc2n(CCc2ccccc2)c1=O	-3.5	i	8.7	-0.4	-1.6	i
CCc1ccc(-c2cn3nc(C)c(C)nc3n2)cc1	26.9*	i	-1.4	2.0	8.4	i
O=C1CC(c2cccc([N+](=O)[O-])c2)c2ccc3ccccc3c2N1 (configuration not stated)	16.3	i	-5.5	-11.5	7.7	25*
CCOC(=O)Cn1cc(/C=C/[N+](=O)[O-])c2ccccc21	4.9	i	-2.0	0.4	-7.0	i
CCN(CC)c1ccc(-c2nn3c(-c4n[nH]c5c4CCC5)nnc3s2)cc1	-0.7	i	-6.0	35.0*	14.5	i
Cc1ccc(NC(=O)CSc2nn(-c3ccc(Cl)cc3)c(=S)s2)cc1S(=O)(=O)N(C)C	12.6	i	5.5	-2.0	6.8	100*
CCOC(=O)CSc1nnc(NC(=O)c2cccc(S(=O)(=O)N3CCCCCC3)c2)s1	-6.3	i	-0.4	5.4	-3.0	25*
CCCCn1c(SCC(=O)NC(C)(C)C)nnc1-c1ccco1	1.7	i	3.3	12.6	2.2	25*
COc1ccc(OC)c(-c2cc(C(=O)Nc3cc(C)n(Cc4ccc(Cl)cc4)n3)no2)c1	-3.9	i	-4.1	2.3	-3.0	i
C/C(=C\C(=O)c1ccccc1)Nc1ccc(Br)c(Cl)c1	·	i	0.9	3.0	-0.3	25*
Cc1ccc(C(=O)NC(C)c2ccc(F)cc2)cc1 (configuration not stated)	-16.6	i	-6.8	-4.4	-2.6	i
Cc1ccc(C(=O)NCCC(=O)NCc2cc(=O)n(C)c(=O)n2C)cc1	·	i	0.5	6.4	-6.0	i
COc1cc(/C=C2\C(=N)N3N=C(S(C)(=O)=O)SC3=NC2=O)ccc1OCCOc1ccccc1C	·	i	-71.5	-2.1	1.4	100*
COc1cccc(Nc2nc(C)cc(C)c2C(N)=O)c1	·	i	2.1	0.7	-5.5	i
